# Experimental data as given in PubChem BioAssay AID1159580 (chemical genetic matrix, 2015).
# Among all 5,500 compounds or so, about 2,000 (36%) were called active. About 18% were inconclusive and are not listed. The list shows a part of the results. A number with no mark means an inactive call. Cut-off read from the data, not from the text of the source: active = normalized growth mostly below about 0.91 (no sharp cut-off); inconclusive = no clear call, values can overlap the other calls; inactive = mostly above about 0.92.
# Assay: chemical genetic growth profiling, strain panel (AID 1159580);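 note: tested at 20 µM; growth read once vehicle control cultures reached saturation at 30 °C; 1 = growth at the plate median or of vehicle wells; lower values mean less growth of the strain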
# Conditions: S. cerevisiae deletion strains, growth OD
# [1] = locus YHR030C, strain SLT2, active compounds read low
# [2] = locus YJL187C, strain SWE1, active compounds read low
compound,measurement,setting,value
CN(C)c1ccc(-c2n[nH]c(=O)c3ccccc23)cc1[N+](=O)[O-],normalized growth,"locus YAL013W, strain DEP1, active compounds read low",0.966
same,normalized growth,"locus YBR229C, strain ROT2, active compounds read low",0.986
same,normalized growth,"locus YCL061C, strain MRC1, active compounds read low",0.98
same,normalized growth,"locus YDL101C, strain DUN1, active compounds read low",1
same,normalized growth,"locus YDR150W, strain NUM1, active compounds read low",0.981
same,normalized growth,"locus YEL061C, strain CIN8, active compounds read low",0.907 (active)
same,normalized growth,"locus YGR078C, strain PAC10, active compounds read low",1
same,normalized growth,[1],0.875
same,normalized growth,"locus YHR087W, strain rtc3, active compounds read low",0.982
same,normalized growth,[2],0.978
same,normalized growth,"locus YJR043C, strain POL32, active compounds read low",0.963
same,normalized growth,"locus YJR075W, strain HOC1, active compounds read low",0.99
same,normalized growth,"locus YKL190W, strain CNB1, active compounds read low",1.01
same,normalized growth,"locus YLR039C, strain RIC1, active compounds read low",1.09
same,normalized growth,"locus YLR058C, strain SHM2 (second series), active compounds read low",0.994
same,normalized growth,"locus YLR085C, strain ARP6, active compounds read low",0.882
same,normalized growth,"locus YLR262C, strain YPT6, active compounds read low",1.08
same,normalized growth,"locus YML094W, strain GIM5, active compounds read low",0.891
same,normalized growth,"locus YMR219W, strain ESC1, active compounds read low",0.999
same,normalized growth,"locus YMR263W, strain SAP30, active compounds read low",0.961
same,normalized growth,"locus YNL153C, strain GIM3, active compounds read low",0.979
same,normalized growth,"locus YNL298W, strain CLA4 (second series), active compounds read low",0.891
same,normalized growth,"locus YNL322C, strain KRE1, active compounds read low",1.03
same,normalized growth,"locus YNR030W, strain Alg12, active compounds read low",0.955
same,normalized growth,"locus YPL055C, strain LGE1, active compounds read low",0.886
same,normalized growth,"locus YPL241C, strain CIN2, active compounds read low",0.96
same,normalized growth,"locus YPR135W, strain CTF4, active compounds read low",0.97
NC(=O)CS(=O)C(c1ccccc1)c1ccccc1 (stereo unspecified),normalized growth,"locus YAL021C, strain ccr4, active compounds read low",1.01
same,normalized growth,"locus YAL026C, strain drs2, active compounds read low",1.04
same,normalized growth,"locus YAL030W, strain snc1, active compounds read low",1.02
same,normalized growth,"locus YBL061C, strain skt5, active compounds read low",1.02
same,normalized growth,"locus YBR009C, strain hhf1, active compounds read low",0.976
same,normalized growth,"locus YBR023C, strain chs3, active compounds read low",1.03
same,normalized growth,"locus YBR171W, strain sec66, active compounds read low",1.02
same,normalized growth,"locus YBR231C, strain swc5, active compounds read low",1
same,normalized growth,"locus YBR279W, strain paf1, active compounds read low",1.02
same,normalized growth,"locus YCL011C, strain gbp2, active compounds read low",1.02
same,normalized growth,"locus YCL016C, strain dcc1, active compounds read low",1.04
same,normalized growth,"locus YCL069W, strain vba3, active compounds read low",0.998
same,normalized growth,"locus YCR088W, strain abp1, active compounds read low",1.01
same,normalized growth,"locus YDL005C, strain med2, active compounds read low",1.03
same,normalized growth,"locus YDL040C, strain nat1, active compounds read low",0.998
same,normalized growth,"locus YDR001C, strain nth1, active compounds read low",1
same,normalized growth,"locus YDR069C, strain doa4, active compounds read low",1.02
same,normalized growth,"locus YDR137W, strain rgp1, active compounds read low",1.05
same,normalized growth,"locus YDR159W, strain sac3, active compounds read low",0.939
same,normalized growth,"locus YDR195W, strain ref2",0.981
same,normalized growth,"locus YDR297W, strain sur2, active compounds read low",0.994
same,normalized growth,"locus YDR334W, strain swr1, active compounds read low",1
same,normalized growth,"locus YDR335W, strain msn5, active compounds read low",1.02
same,normalized growth,"locus YDR392W, strain spt3, active compounds read low",0.968
same,normalized growth,"locus YEL003W, strain gim4, active compounds read low",0.99
same,normalized growth,"locus YEL037C, strain rad23, active compounds read low",1.01
same,normalized growth,"locus YEL061C, strain CIN8 (second series), active compounds read low",1.01
same,normalized growth,"locus YER015W, strain faa2, active compounds read low",1.01
same,normalized growth,"locus YER016W, strain bim1, active compounds read low",1.02
same,normalized growth,"locus YER111C, strain swi4, active compounds read low",1.01
same,normalized growth,"locus YER155C, strain BEM2 (second series), active compounds read low",1.02
same,normalized growth,"locus YFR010W, strain ubp6, active compounds read low",0.987
same,normalized growth,"locus YGL167C, strain pmr1, active compounds read low",1
same,normalized growth,"locus YGL173C, strain kem1, active compounds read low",1
same,normalized growth,"locus YGL227W, strain vid30, active compounds read low",1.01
same,normalized growth,"locus YGL240W, strain doc1, active compounds read low",1.01
same,normalized growth,"locus YGL253W, strain hxk2, active compounds read low",1.03
same,normalized growth,"locus YHR013C, strain ard1, active compounds read low",1.05
same,normalized growth,"locus YHR027C, strain rpn1, active compounds read low",1.01
same,normalized growth,[1],1.04
same,normalized growth,"locus YHR079C, strain IRE1, active compounds read low",1.04
same,normalized growth,"locus YHR142W, strain chs7, active compounds read low",1.01
same,normalized growth,"locus YJL092W, strain hpr5, active compounds read low",1
same,normalized growth,"locus YJL095W, strain BCK1 (second series), active compounds read low",1.02
same,normalized growth,"locus YJL095W, strain BCK1, active compounds read low",0.996
same,normalized growth,"locus YJL115W, strain asf1, active compounds read low",1.01
same,normalized growth,"locus YJL129C, strain trk1, active compounds read low",1.04
same,normalized growth,"locus YJL154C, strain vps35, active compounds read low",1.01
same,normalized growth,"locus YJL164C, strain tpk1, active compounds read low",0.988
same,normalized growth,"locus YJL166W, strain qcr8, active compounds read low",0.982
same,normalized growth,[2],1.01
same,normalized growth,"locus YJR066W, strain TOR1, active compounds read low",0.977
same,normalized growth,"locus YKL160W, strain elf1, active compounds read low",1.05
same,normalized growth,"locus YKR026C, strain gcn3, active compounds read low",1.01
same,normalized growth,"locus YKR091W, strain srl3, active compounds read low",1.01
same,normalized growth,"locus YLL001W, strain dnm1, active compounds read low",0.972
same,normalized growth,"locus YLL026W, active compounds read low",1
same,normalized growth,"locus YLL041C, strain sdh2, active compounds read low",1
same,normalized growth,"locus YLR027C, strain aat2, active compounds read low",0.985
same,normalized growth,"locus YLR113W, strain HOG1, active compounds read low",0.961
same,normalized growth,"locus YLR221C, strain rsa3, active compounds read low",0.977
same,normalized growth,"locus YLR258W, strain gsy2, active compounds read low",1.03
same,normalized growth,"locus YLR262C, strain YPT6 (second series), active compounds read low",1.01
same,normalized growth,"locus YLR320W, strain mms22, active compounds read low",0.958
same,normalized growth,"locus YLR342W, strain FKS1, active compounds read low",1.02
same,normalized growth,"locus YLR357W, strain rsc2, active compounds read low",0.997
same,normalized growth,"locus YLR370C, strain arc18, active compounds read low",1.02
same,normalized growth,"locus YLR384C, strain iki3, active compounds read low",1.02
same,normalized growth,"locus YML120C, strain ndi1, active compounds read low",0.981
same,normalized growth,"locus YMR058W, strain fet3, active compounds read low",1.02
same,normalized growth,"locus YMR125W, strain sto1, active compounds read low",1.04
same,normalized growth,"locus YMR129W, active compounds read low",1.01
same,normalized growth,"locus YMR205C, strain PFK2, active compounds read low",1.01
same,normalized growth,"locus YMR231W, strain pep5, active compounds read low",0.999
same,normalized growth,"locus YNL071W, strain lat1, active compounds read low",1.02
same,normalized growth,"locus YNL183C, strain NPR1, active compounds read low",0.958
same,normalized growth,"locus YNL209W, strain ssb2, active compounds read low",1.01
same,normalized growth,"locus YNL248C, strain rpa49, active compounds read low",1.04
same,normalized growth,"locus YNL322C, strain KRE1 (second series), active compounds read low",1.02
same,normalized growth,"locus YNR049C, strain mso1, active compounds read low",1.03
same,normalized growth,"locus YOR001W, strain rrp6, active compounds read low",0.928
same,normalized growth,"locus YOR070C, strain gyp1, active compounds read low",1.01
same,normalized growth,"locus YOR080W, strain dia2, active compounds read low",1.01
same,normalized growth,"locus YOR083W, strain WHI5, active compounds read low",0.976
same,normalized growth,"locus YOR106W, strain vam3, active compounds read low",1.02
same,normalized growth,"locus YOR231W, strain MKK1, active compounds read low",1.02
same,normalized growth,"locus YOR265W, strain rbl2, active compounds read low",1.01
same,normalized growth,"locus YOR270C, strain vph1, active compounds read low",1.05
same,normalized growth,"locus YOR290C, strain snf2, active compounds read low",1.06
same,normalized growth,"locus YPL051W, strain arl3, active compounds read low",1.06
same,normalized growth,"locus YPL078C, strain atp4, active compounds read low",1.05
same,normalized growth,"locus YPL106C, strain sse1, active compounds read low",1.04
same,normalized growth,"locus YPL240C, strain hsp82, active compounds read low",1
same,normalized growth,"locus YPL256C, strain CLN2, active compounds read low",1.06
